# In PubChem BioAssay AID1259423 (Fisher Drug Discovery Resource Center, 2018):
# About 410 (0.15%) of roughly 270,000 compounds were called active. Rule as the data show it: active = activation above about 40%; inactive = the rest, inconclusive results apart. The sample as a whole holds a higher share of actives than the screen did.
# Tested on: Aedes aegypti neuropeptide Y-like receptor 7 (NPYLR7)
# Experiment: agonists of mosquito NPYLR7 receptor, primary screen, cell-based, Aedes aegypti, calcium fluorescence, mosquito biting behavior (AID 1259423);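 also: 0% = vehicle and 100% = reference agonist at the receptor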
# Conditions: HEK293T NPYLR7/Galpha15, GCaMP6s calcium fluorescence, at 10 µM, stronger effect = higher value
# [1] = measured here: Max-Min RFU normalised activation
Structure (SMILES),activation,activation [1]
CCCCN(C)C(=O)c1nn(Cc2ccc(S(=O)(=O)N(C)c3ccccc3)cc2)c2ccccc12,11.3% (inactive),10%
CNC(C)c1nc2ccccc2c(=O)n1-c1ccc(Br)cc1 (stereo not drawn),0.997% (inactive),9.08%
CC(C)CN(Cc1cc(NC(=O)c2cccc(F)c2)ccc1N(C)C1CCN(C)CC1)C(=O)c1ccccc1Cl,1.98% (inactive),1.76%
N#[N+]c1c[nH]c2ccccc2c1=O,-8.5% (inactive),-5.61%
